Screens (PubChem)
PGE2 EP2 inh – human EP2 receptor antagonists, primary screen, TR-FRET cAMP, C6 glioma cells; C6 glioma cells expressing human EP2; cells stimulated with saturating PGE2; hit rate 0.52% among 260,000; Prostaglandin E2 receptor EP2 subtype (Homo sapiens), P43116; inhibition, % at 25 µM;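 active = percent inhibition above 40 after rounding to a whole number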;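 also: rat C6 glioma host cells with rolipram phosphodiesterase inhibitor present; the protocol text gives 20 µM as final concentration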
EP2 modulator – EP2 receptor modulators, cAMP readout, primary screen, cell-based, HTRF cAMP, PGE2 stimulation; Prostaglandin E2 receptor EP2 subtype (Homo sapiens), P43116; EP2-expressing cells, cAMP HTRF FRET, PGE2 co-stimulation; induction, % at 25 µM; hit rate 0.83% among 260,000;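 active = compounds whose cAMP rise, as percent of the full-agonist control response, exceeds 60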;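 also: rat C6 glioma line stably carrying human EP2 under a CMV promoter; the protocol text gives 20 µM as final concentration; 100% = response of wells given 1 µM PGE2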
CHT block – inhibitors of human choline transporter CHT. CHT-expressing cells, membrane potential dye, choline response; active compounds read low. B-score at 10 µM. hit rate 0.86% among 310,000. AID 488975, 2010;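 active = B-score over 3 SD under the library average, and starting fluorescence ratio not unusually high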;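 also: choline stimulus applied at its EC90 after an EC20 pre-addition; B-score computed on integrated fluorescence ratio after choline addition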
Target sequence (Q9GZV3 whole entry, looked up): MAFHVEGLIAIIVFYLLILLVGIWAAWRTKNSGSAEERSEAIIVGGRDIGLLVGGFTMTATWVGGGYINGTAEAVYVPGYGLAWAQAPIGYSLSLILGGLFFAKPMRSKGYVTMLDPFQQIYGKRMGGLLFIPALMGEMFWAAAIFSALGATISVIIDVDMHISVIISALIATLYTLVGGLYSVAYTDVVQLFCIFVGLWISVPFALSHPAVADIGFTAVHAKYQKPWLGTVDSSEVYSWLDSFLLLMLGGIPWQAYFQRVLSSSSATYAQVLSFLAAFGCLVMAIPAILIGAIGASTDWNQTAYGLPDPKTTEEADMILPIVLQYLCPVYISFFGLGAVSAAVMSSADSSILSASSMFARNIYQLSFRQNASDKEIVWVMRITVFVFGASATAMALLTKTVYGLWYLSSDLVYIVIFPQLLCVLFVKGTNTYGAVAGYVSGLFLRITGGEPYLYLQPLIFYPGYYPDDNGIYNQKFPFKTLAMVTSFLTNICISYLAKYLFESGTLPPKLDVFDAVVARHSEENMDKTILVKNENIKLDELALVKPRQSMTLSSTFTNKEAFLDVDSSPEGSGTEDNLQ
CHT allo act – CHT positive allosteric modulators, primary screen, cell-based, membrane potential dye, choline EC20 | CHT-expressing cells; active compounds read high; LV-AA mutant CHT in HEK293 cells | AID 488977, 2010 | High affinity choline transporter 1 (Homo sapiens), Q9GZV3 | hit rate 0.49% among 310,000 | B-score at 10 µM;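 active = initial fluorescence not abnormally high and integrated response B-score, plate-corrected, over 3 SD above library mean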
CHT inh conf – CHT inhibitors, confirmation, cell-based, membrane potential dye, duplicate; hit rate 70% among 2,400; CHT-expressing cells, choline membrane potential dye; LV-to-AA substituted CHT, HEK293 cells; CHT activity remaining % of control (active compounds read low), % at 10 µM; shares compounds with CHT block; AID 493221, 2011;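 active = choline transporter activity left, mean of duplicates at 10 µM, below buffer-only control mean minus 3 SD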;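 also: depolarization triggered by choline at its EC90 following an EC20 pre-addition; 0% = hemicholinium-3 full block and 100% = buffer-only control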
HEK293 MPD ctr – membrane potential effects in parental HEK293, counter-screen for CHT inhibitor project, cell-based, membrane potential dye; hit rate 4% among 2,400; shares compounds with CHT block; choline response; active = decrease or increase beyond buffer ±3SD; membrane potential ratio readout (active if shifted either direction beyond buffer ±3SD; no single direction) at 10 µM;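 also: parental cells lack the transporter so any hit is non-specific; ratio is peak minus trough fluorescence over baseline after EC90 choline challenge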
* hit, by the source's call; i = inactive; . = not tested or not shown. Only some compounds are listed: those with a hit (about 2% of all), similar ones and a draw of the others.

SMILES	PGE2 EP2 inh	EP2 modulator	CHT block	CHT allo act	CHT inh conf	HEK293 MPD ctr
N=C(N)SCc1ccccn1	5.6	22.2	-5.94*	i	33.4%*	i
CC(C)C(NC(=O)OC(C)(C)C)C(=O)NC(CCC(=O)OCc1ccccc1)C(N)=O (stereo unspecified)	3.1	-20.5	i	i	.	.
COc1ccc(OCC(=O)Nc2ccc3c(c2)n(C)c(=O)n3C)cc1	.	.	i	i	.	.
COc1cccc2sc(N(CCN(C)C)C(=O)c3ccc4c(c3)CCCC4)nc12	.	.	-10*	i	17.7%*	i
Cc1ccc(CNC(=O)c2ccccc2NS(C)(=O)=O)cc1	5.7	35.5	i	i	.	.
COCCNC(=O)c1cc(-c2ccccc2OC)on1	5.3	-8.7	-7.44*	i	i	i
CCCN1CCN(CCCNC(=O)Cn2ncc3c4ccccc4n(C)c3c2=O)CC1	15.8	25.2	i	i	.	.
CCCCC(=O)NNC(=S)NC(=O)c1ccc(C)cc1	5.0	-57.0	-9.05*	i	30.0%*	i
O=C(C1CCCCC1)N1CCC(c2nc3c(nnn3Cc3ccccc3)c(=O)[nH]2)CC1	8.9	-3.9	.	.	.	.
Cc1nc(Sc2ccccc2)c(C#N)cc1-c1ccccc1	6.9	17.2	i	i	.	.
O=C(NCCNC1CCCCCC1)c1cccs1	13.0	-19.1	.	.	.	.
Cn1c(Cc2ccccc2)nnc1SCC(=O)N1CCCC1	11.1	-25.6	.	.	.	.
O=C(CCCN1CCC(O)(c2cccc(C(F)(F)F)c2)CC1)c1ccc(F)cc1	14.0	3.4	i	i	.	.
CCn1c(=O)c2c(nc3n2CCCN3CCc2ccc(OC)c(OC)c2)n(C)c1=O	.	.	i	i	.	.
Nn1c(Cc2ccccc2F)nnc1SCC(=O)Nc1cccc(S(=O)(=O)NC2=NCCCCC2)c1	0.3	12.8	-6.1*	i	i	i
O=C(CCc1ccc(S(=O)(=O)N2CCOCC2)cc1)N/N=C/c1ccc(F)cc1F	3.9	-25.6	i	i	.	.
Cc1nnc2nc(-c3ccc(NC(=O)C(C)N4CCCC4=O)cc3)cn2c1C (stereo unspecified)	.	-8.4	.	.	.	.
CCOC(=O)C1(Cc2ccc(OC)cc2)CCN(C(=O)c2cncs2)CC1	7.6	-5.4	-7.06*	i	i	i
O=C(Nc1cccc([N+](=O)[O-])c1)C(=O)N1CCCCC1	2.5	8.7	-4.99*	i	i	i
COc1ccc(/C=C2\N=C(c3ccccc3)N(c3ccc(C(=O)O)cc3)C2=O)cc1OC	3.1	15.2	-6.91*	i	46.8%*	i
CCOc1ccccc1/C=C/C(=O)NCC(=O)N1CCC(N(C)C2CCCCC2C)CC1 (stereo unspecified)	.	.	-5.47*	i	11.4%*	i
CCOC(=O)c1ccccc1NC(=O)c1cccs1	6.2	42.4	i	i	.	.
Cn1ccnc1SCC(=O)Nc1ccc2nc(SCC(=O)NC3CC3)sc2c1	7.1	-15.4	-16*	i	20.5%*	i
CC(C(=O)N1CCC(c2ccnc3nc(C(F)(F)F)nn23)CC1)N1CCCC1=O (stereo unspecified)	.	-13.8	.	.	.	.
CCCn1c2ccccc2c2cnn(CC(=O)NCCCN3CCN(c4ccccc4)CC3)c(=O)c21	.	.	-9.93*	i	22.9%*	i
SMILES	PGE2 EP2 inh	EP2 modulator	CHT block	CHT allo act	CHT inh conf	HEK293 MPD ctr
O=C(N/N=C/c1ccc(O)c([N+](=O)[O-])c1)C1CC1(c1ccccc1)c1ccccc1 (stereo unspecified)	12.5	43.7	-9.34*	i	i	i
O=C(c1cccnc1)N1CCCC(c2ncncc2-c2ccncc2)C1 (stereo unspecified)	.	-35.1	.	.	.	.
O=P(O)(Cc1ccccc1)Cc1ccccc1	.	.	i	i	.	.
CC1(C)CC2CC(C)(CN2C(=O)CCCN2C(=O)c3ccccc3C2=O)C1 (stereo unspecified)	11.3	21.5	-6.78*	i	48.2%*	i
O=C(NCCCOc1cccc(CN2CCCCC2)c1)c1ccc(Cl)c(Cl)c1	-0.4	-32.1	-10.9*	i	22.0%*	2.45*
N=c1n(Cc2ccccc2)c2ccccc2n1CC(O)COc1ccccc1 (stereo unspecified)	4.9	-9.0	-9.78*	i	38.1%*	i
Cc1ccc(N(C)C(=O)CC(C)S(=O)(=O)c2ccc3c(c2)NC(=O)CO3)cc1 (stereo unspecified)	.	.	-5.73*	i	i	i
COc1ccc(C2C(C#N)=C(N)Oc3n[nH]c(C)c32)c2ccccc12 (stereo unspecified)	12.0	7.7	.	.	.	.
CCN(CC)CCCNC(=O)c1cn(CC)c2ccc(S(=O)(=O)N(C)C3CCCCC3)cc2c1=O	.	.	-5.73*	i	60.7%*	i
COc1ccc(C(=O)N[C@H]2CCCCNC2=O)cc1OC1CCN(C(C)C)CC1	.	.	-9.24*	i	34.1%*	i
CC(OC(=O)c1cc2sccc2n1C)C(=O)NC(C)(C)C (stereo unspecified)	5.0	-32.5	-9.15*	i	58.8%*	i
COc1cccc(-c2cc(C(F)(F)F)nc(N3CCOCC3)n2)c1	6.4	35.0	i	i	.	.
CCn1c(=O)oc2cc(S(=O)(=O)NCC3(N4CCOCC4)CCCCC3)ccc21	2.4	-3.4	.	.	.	.
COc1ccc(-n2nc3c(N4CCC(C(=O)N5CCC(C)CC5)CC4)nnc(C)c3c2C)cc1	.	.	i	i	.	.
Cc1nnc2n(-c3ccccc3)c(=O)c3c4c(sc3n12)COC(C)(C)C4	4.7	14.9	i	i	.	.
CC[C@H](C)[C@H](NC(=O)c1ccc(Cl)cc1)C(=O)OCC(=O)c1ccc2c(c1)NC(=O)CO2	17.4	13.3	-5.71*	i	31.7%*	i
COc1ccc(-n2cnnc2SCC(=O)Nc2cc(S(=O)(=O)N3CCCCC3)ccc2C)cc1	13.2	-5.2	-5.31*	i	53.1%*	i
CSCCC(NC(=O)c1ccccc1)C(=O)NCCc1ccccc1 (stereo unspecified)	.	.	i	i	.	.
COc1cccc(C2=NOC(C(=O)NCc3ccc(F)cc3)C2)c1 (stereo unspecified)	.	-38.5	-5.12*	i	66.1%*	i
CCCN(Cc1cc2ccccc2[nH]c1=O)C(=O)c1ccc(OCC)cc1	6.9	-54.1	.	.	.	.
